Data as given in PubChem BioAssay AID463173 (ICCB-Longwood Screening Facility, Harvard Medical School, 2010).
In all, about 52,000 compounds went through this assay and about 1,700 (3.3%) were called active. This is one part of a sample in which actives are shown more often than they occur. Unmarked numbers belong to inactive results. Cut-off read from the data, not from the text of the source: active = survival mostly below about 52% (no sharp cut-off); inactive = mostly above about 56%.

Test system: Wild type
Test: S. aureus survival, RN4220 and DeltatarO strains – OD600, teichoic acid synthesis inhibitors, primary screen (AID 463173)
Settings: S. aureus RN4220 wild type/DeltatarO growth, OD600, 18 h, active compounds read low, screened at 18.75 µg/mL (by protocol)

Row | SMILES | survival
1 | Cc1ccc(C)c(NC(=O)Cn2c(=O)n(CC3CCCO3)c(=O)c3ccccc32)c1 (stereo unspecified) | 119%
2 | Cc1nn(-c2ccccc2)c2sc(C(=O)Nc3ccc(Br)cc3)cc12 | 52%
3 | Cc1ccc(-n2ncc3c(NCCc4ccccc4)ncnc32)cc1 | 76%
4 | O=C(c1cc(-c2ccccc2)on1)N1CCCCC1 | 113%
5 | CCc1ccc(NS(=O)(=O)c2c(-c3ccccc3)csc2C(=O)OC)cc1 | 77%
6 | Cc1nn(C)c2c1c(-c1ccccc1)cc(=O)n2Cc1ccccc1F | 120%
7 | CC(C)OCCCn1c(=O)c2ccccc2n2c(-c3ccccc3F)nnc12 | 88%
8 | Cc1ccc2c(c1)N(C(=O)c1ccc(F)cc1)C(C)(C)CC2(C)c1ccccc1 (stereo unspecified) | 43%
9 | Cc1cccc(N2CCN(c3c4c(nc5nncn35)CCC4)CC2)c1C | 84%
10 | COc1ccc(CNC(=O)CSc2n[nH]c(-c3ccc(OC)cc3)n2)cc1 | -6% (active)
11 | CCS(=O)(=O)N1CCc2cc(C(=O)NC(C)c3ccccc3)ccc21 (stereo unspecified) | 90%
12 | COc1ccc(NC(=O)C(Cc2ccccc2)n2cccc2)cc1OC (stereo unspecified) | 82%
13 | COc1ccccc1Nc1sc(C(=O)c2ccc3c(c2)OCO3)c(N)c1S(=O)(=O)c1ccccc1 | 83%
14 | Cc1cc(C)cc(-n2c(C)nc3cc(C(=O)NCc4ccc(F)cc4)ccc32)c1 | 138%
15 | CCOc1ccc(-n2c(SCC(=O)Nc3cc(C)ccc3C)nc3c([nH]c4ccccc43)c2=O)cc1 | 59%
16 | Cc1ccc(NC(=O)c2c(C)nc3sc(C(=O)Nc4ccc(F)cc4)c(N)c3c2-c2ccccc2Cl)c(C)c1 | 65%
17 | COc1ccc(NC(=O)c2csc3c2CCCCC3)cc1 | 72%
18 | O=C(COc1ccc(Cl)cc1Cl)Nc1ccc(C(=O)OC2CCCCC2)cc1 | 78%
19 | N#CC1=C(N)SC(N)=C(C#N)C1c1cc2c(cc1Cl)OCO2 | 112%
20 | CC1CCN(C(=O)Cn2c(SCC(=O)Nc3ccc(F)cc3)nc3ccccc32)CC1 | 70%
21 | COc1ccccc1-c1nc(S(=O)(=O)c2ccccc2)c(N2CCC(C)CC2)o1 | -5% (active)
22 | Cc1cccc(C(=O)Nc2nc(-c3nnn(-c4cc(F)ccc4F)c3C)ns2)c1 | 133%
23 | CCOC(=O)c1c(-c2ccccc2)oc2ccc(NS(=O)(=O)c3ccccc3)cc12 | 7% (active)

Row | SMILES | survival
24 | COCCCNc1nc2c(c(=O)n(Cc3ccc(F)cc3)c(=O)n2C)n1C | 130%
25 | CCCSc1ncc(Cl)c(C(=O)Nc2ccc(S(=O)(=O)N(C)c3ccccc3)cc2)n1 | 84%
26 | O=C(c1cc2ccc3cccnc3c2[nH]1)N1CCN(c2ccc(Cl)cc2)CC1 | 91%
27 | Cc1cccc(OCc2cc(=O)n3c4c(sc3n2)CCCC4)c1C | 128%
28 | CC(C)OCCCNC(=O)CN1C(=O)COc2ccc(S(=O)(=O)N3CCCCCC3)cc21 | 98%
29 | Cc1ccc2[nH]c(CSc3nnc(NC(=O)c4ccccc4C)s3)cc(=O)c2c1 | 72%
30 | COC(=O)c1c(NC(=O)CCCOc2cccc(C)c2)sc2c1CCC(C)C2 (stereo unspecified) | 4% (active)
31 | Cc1ccc(-n2nnnc2CNC(=O)c2ccc(F)cc2)cc1C | 124%
32 | CN(CCCNC(=O)Cn1ncc2c([nH]c3ccccc32)c1=O)Cc1ccccc1 | 73%
33 | COc1ccc(CNC(=O)C(=O)Nc2ccc(OC)cc2OC)cc1 | 80%
34 | Cc1ccc(-c2cc(C(=O)Oc3ccccc3)c3cccc(C)c3n2)cc1 | 13% (active)
35 | COc1ccc(CNC(=O)c2cc(=O)[nH]c3ccc(S(=O)(=O)N4CCCC4)cc23)c(OC)c1 | 60%
36 | CCc1ccc(NC(=O)Cn2c(=O)n(CC3CCCO3)c(=O)c3cc(OC)c(OC)cc32)cc1 (stereo unspecified) | 68%
37 | CCCc1ccc(OCc2ccc(C(=O)Nc3ccccc3C(=O)OC)o2)cc1 | 3% (active)
38 | CC(=O)c1cccc(NC(=O)CCCSc2nc(-c3ccco3)cc(C(F)(F)F)n2)c1 | 52%
39 | O=C(Nc1ccc(NC(=O)c2cccs2)cc1)c1cccs1 | 113%
40 | COc1ccccc1CNc1nc2ccc(C)cc2n2nnnc12 | -1% (active)
41 | Cc1cc(OC(C)C(=O)Nc2cccc(-c3nc4ccccc4o3)c2)cc(C)c1Cl (stereo unspecified) | 55%
42 | Cc1ccc2[nH]c(=O)c3cc(C(=O)N(CCCOC(C)C)Cc4ccco4)sc3c2c1 | 71%
43 | Cc1cc(N2CCCCC2)nc2ccc(NC(=O)c3cccc(Cl)c3)cc12 | -2% (active)
44 | CCN(CC)S(=O)(=O)c1cc(-c2onc(C)c2C)ccc1OC | 87%
45 | COc1cccc(NC(=O)N(Cc2cn(C)c3ccccc23)C2CCCCC2)c1 | 0% (active)
46 | CCOc1ccc(N2CC(c3nc4ccccc4n3CCC3CCCCC3)CC2=O)cc1 (stereo unspecified) | 29%
